Molecules are shown by their SMILES.

The target of assay [1] is Tumor necrosis factor receptor superfamily member 10B (Homo sapiens) (UniProt O14763). The assay can be described thus: caspase-8 TRAIL sensitization, hit retest, confirmation, cell-based, NB7+caspase-8, with/without TRAIL, luminescence panel (AID 651596). As to conditions: NB7 neuroblastoma + caspase-8, TRAIL sensitization, luminescence viability, with TRAIL, mean of runs, at 10 µM, stronger effect = higher value; in the data active = activity above about 50%; inactive = the rest.

Assay in assay [2]: as above
As to conditions: NB7 neuroblastoma + caspase-8, without TRAIL, luminescence viability, without TRAIL, mean of runs, at 10 µM.

Tumor necrosis factor receptor superfamily member 10B (Homo sapiens), sequence (O14763 whole entry, looked up): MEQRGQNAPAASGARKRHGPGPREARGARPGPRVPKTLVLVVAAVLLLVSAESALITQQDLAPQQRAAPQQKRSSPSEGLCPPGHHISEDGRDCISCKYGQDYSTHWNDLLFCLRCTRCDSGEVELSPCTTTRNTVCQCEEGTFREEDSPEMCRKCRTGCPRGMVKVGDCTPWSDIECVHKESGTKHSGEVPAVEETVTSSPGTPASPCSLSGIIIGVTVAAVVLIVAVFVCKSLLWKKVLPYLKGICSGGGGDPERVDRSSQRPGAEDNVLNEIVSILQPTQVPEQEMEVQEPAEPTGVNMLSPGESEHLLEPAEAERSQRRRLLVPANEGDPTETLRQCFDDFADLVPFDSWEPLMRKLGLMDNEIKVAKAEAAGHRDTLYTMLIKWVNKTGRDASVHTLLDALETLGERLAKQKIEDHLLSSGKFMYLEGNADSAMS

`C[C@]12CC[C@H]3C(CCC4(O)CC(O)CC[C@]34C=O)C1=CC[C@H]2c1ccc(=O)oc1` (some centres undefined): the figures for the activity in assay [1] and in assay [2] were 70.2% and 55.2%, respectively.

For `Cc1nc2cc(C(F)(F)F)ccc2n1C1CCN(Cc2nnnn2Cc2ccc3c(c2)OCO3)CC1`, the activity in assay [1] is 53%; in assay [2] it was 54.3%.

As to `Cc1cccc(C)c1-n1nnnc1C(CCc1ccccc1)N1CCC(n2c(=O)[nH]c3ccccc32)CC1` (centres undefined), the activity was found to be 90.2% in assay [1] and 82% in assay [2].

Turning to `CC1=CC2OC3CC4OC(=O)C=CC=CC(=O)OCCC(C)C(O)C(=O)OCC2(CC1)C4(C)C31CO1` (centres undefined), the results for the activity in assay [1] and in assay [2] were 75.6% and 80.9%, respectively.

With `ClCCN(CCCl)c1ccc(-n2cnc3c(Cl)ncnc32)cc1`, the activity worked out at 96.3% in assay [1] and 98.2% in assay [2].

Take `CCCCCN1C(=O)c2ccccc2[C@@]2(C(=O)OCC)Cc3cc(OC)ccc3[C@@H]12`: the activity stood at 47.4% in assay [1] and 63% in assay [2].

As to `CCOC(=O)[C@]12Cc3ccc(C)cc3[C@H]1N(C1CCCCC1)C(=O)c1ccccc12`, the activity in assay [1] amounted to 90.7%; in assay [2], 90.5%.

On to `O=c1[nH]c2ccccc2n1C1CCN(C(CCc2ccccc2)c2nnnn2Cc2ccccc2)CC1` (centres undefined), for which the values for the activity in assay [1] and in assay [2] were 95.3% and 92.7%, respectively.

Regarding `CCCCCCCCCCCCCCCC[N+](C)(C)C`, the activity in assay [1] and in assay [2] was 96.8% throughout.

As for `CC(=O)OC[C@]12CCC(C)=C[C@H]1O[C@@H]1[C@H](O)[C@@H](OC(C)=O)[C@@]2(C)[C@]12CO2`, the activity in assay [1] came out at 95.1%; in assay [2], 97.4%.

Turning to `C=CCn1c(O)c(C(CC)=NCc2cc(OC)cc(OC)c2)c(=O)[nH]c1=O`, the values for the activity in assay [1] and in assay [2] were 46.4% and 37.5%, respectively.

For the molecule `CCOC(=O)C(=CNc1ccc(C(O)(C(=O)OCC)C(F)(F)F)cc1C)C(=O)OCC` (centres undefined), the activity in assay [1] is -5.97%; in assay [2] it was 6.08%.

Take `CNC(=O)Oc1ccc(-c2cn3cc(C)ccc3n2)cc1`: the activity in assay [1] was determined as 95.7%; in assay [2], 95.5%.

In the case of `NC(=O)c1cn(C2OC(CO)C(O)C2O)c2ncnc(N)c12` (centres undefined), the activity was determined as 56.3% in assay [1] and 81.3% in assay [2].

With `CC1=CC2OC3CC4OC(=O)C=CC=CC(=O)OCCC(C)C(O)C(=O)OCC2(CC1O)C4(C)C31CO1` (centres undefined), the activity in assay [1] turned out to be 92.9%; in assay [2], 96.9%.

Consider `O=[N+]([O-])c1ccc(Cl)c([N+](=O)[O-])c1`, for which the activity in assay [1] was -3.27%; in assay [2], 54.8%.

Turning to `C[C@]12CCC3C(CCC4=CC(O)CC[C@@]43/C=N/O)C1(O)CCC2C1=CC(=O)OC1` (some centres undefined), the activity in assay [1] was 87%; in assay [2], 92.3%.

Source of the values: PubChem BioAssay.
